Data on eleven compounds can be found in PubChem BioAssay (NCI).

Structures are written as SMILES. This is part of a sample that, as a whole, favours compounds with a hit. Of some 83,000 tested, about 20% had one in any assay.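 Results are percent growth after 48 hours of single-concentration exposure. 100 means growth as in untreated cells, lower positive values show inhibition; negative values down to -100 show cell death.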 Unmarked numbers belong to inactive results. Active and inactive are the calls of the source. How the source made its calls: active means growth percent below 10; inactive means the rest.

Test systems include SK-MEL-2 melanoma; EKVX NSCLC; SN12C renal; UO-31 renal; TK-10 renal; ACHN renal; CAKI-1 renal; A498 renal; CCRF-CEM leukemia; MOLT-4 leukemia; SR leukemia; RPMI-8226 leukemia; OVCAR-8 ovarian; OVCAR-5 ovarian; SK-OV-3 ovarian; IGROV1 ovarian; OVCAR-3 ovarian; HS 578T breast; NCI/ADR-RES ovarian; OVCAR-4 ovarian.
Common to all, as to assay: NCI-60 one-dose screen, 48 h (100 = growth as untreated, 0 = no growth, -100 = all killed)
Common to all, as to settings: 10 µM unless noted

For `CCCCCCCCCCCCCCCCOc1ccccc1NC(=O)CC(C)=O`, the growth with SK-MEL-2 melanoma is 92.1%; with EKVX NSCLC it was 89.7%; with SN12C renal, 63.9%; with UO-31 renal, 25.8%; in the test with TK-10 renal, 114%; in the test with ACHN renal, 98.6%. For the same compound, the growth is 92.5% in the test on CAKI-1 renal; 93.5% with A498 renal; 57.1% in the test on CCRF-CEM leukemia; 84.8% in the test with MOLT-4 leukemia; 107% with SR leukemia; 64% with RPMI-8226 leukemia. Further, the growth is 113% in the test on OVCAR-8 ovarian; 102% with OVCAR-5 ovarian; 111% in the test with SK-OV-3 ovarian; 88.4% with IGROV1 ovarian; 118% with OVCAR-3 ovarian; 118% with HS 578T breast. Besides, the growth in the test with NCI/ADR-RES ovarian was 100%.

In the case of `Cc1ccc(C)c(CCO)c1`, the growth was 134% in the test with SK-MEL-2 melanoma; 112% with EKVX NSCLC; 99.9% with SN12C renal; 93.7% in the test with UO-31 renal; 99.6% in the test with TK-10 renal; 107% in the test with ACHN renal. The growth with CAKI-1 renal is 115%; in the test with A498 renal, 85.8%; in the test on CCRF-CEM leukemia it was 119%; with MOLT-4 leukemia, 113%; in the test with SR leukemia, 110%; in the test with RPMI-8226 leukemia, 138%. For the same compound, the growth is 98.8% with OVCAR-8 ovarian; 97% in the test with OVCAR-5 ovarian; 100% with SK-OV-3 ovarian; 115% with IGROV1 ovarian; 101% in the test with OVCAR-3 ovarian; 105% with HS 578T breast. The growth in the test on NCI/ADR-RES ovarian was 102%.

In the case of `O=Cc1ccc(O)c(O)c1`, the growth with SK-MEL-2 melanoma was 103%; in the test with EKVX NSCLC it was 103%; with SN12C renal, 94.9%; in the test on UO-31 renal it was 84.2%; with TK-10 renal, 107%; with ACHN renal, 114%. The growth in the test with CAKI-1 renal is 112%; with A498 renal it was 88.4%; with CCRF-CEM leukemia, 57.8%; in the test with MOLT-4 leukemia, 80.5%; in the test with SR leukemia, 82.9%; in the test with RPMI-8226 leukemia, 87.5%. Also, the growth in the test on OVCAR-8 ovarian is 95.8%; in the test with OVCAR-5 ovarian, 96.2%; in the test with OVCAR-4 ovarian it was 97.1%; in the test on IGROV1 ovarian, 88.8%; with OVCAR-3 ovarian, 96.3%; in the test with HS 578T breast it was 133%. Moreover, the growth in the test on NCI/ADR-RES ovarian is 93.1%.

As for `Cc1cc(C(=O)NN)c(C#N)c(=O)[nH]1`, the growth in the test with SK-MEL-2 melanoma was 100%; in the test on EKVX NSCLC, 109%; in the test with SN12C renal, 88.4%; in the test with UO-31 renal it was 88.3%; in the test with TK-10 renal, 115%; in the test on ACHN renal, 105%. In addition, the growth in the test on CAKI-1 renal is 96.8%; with A498 renal, 95.7%; in the test on CCRF-CEM leukemia, 95.9%; in the test on MOLT-4 leukemia it was 111%; in the test on SR leukemia it was 116%; with RPMI-8226 leukemia, 91.2%. In addition, the growth in the test on OVCAR-8 ovarian was 100%; with OVCAR-5 ovarian it was 106%; in the test on OVCAR-4 ovarian it was 107%; in the test on OVCAR-3 ovarian it was 112%; with HS 578T breast, 121%; in the test on NCI/ADR-RES ovarian, 99.1%.

As for `COc1ccc(Br)c(C=O)c1`, the growth in the test with SK-MEL-2 melanoma is 104%; in the test with EKVX NSCLC, 83.2%; in the test with SN12C renal, 63.9%; in the test on UO-31 renal, 54.1%; in the test with TK-10 renal, 83.7%; in the test on ACHN renal it was 88.9%. Besides, the growth is 63.9% in the test with CAKI-1 renal; 93.4% with A498 renal; 2.55% (active) in the test with CCRF-CEM leukemia; 18.9% with MOLT-4 leukemia; 8.35% (active) in the test on SR leukemia; 22.2% in the test on RPMI-8226 leukemia. Also, the growth is 69.1% in the test with OVCAR-8 ovarian; 93.1% in the test with OVCAR-5 ovarian; 88.5% with OVCAR-4 ovarian; 103% in the test with SK-OV-3 ovarian; 92.3% in the test on IGROV1 ovarian; 74.2% in the test with OVCAR-3 ovarian. The growth in the test on NCI/ADR-RES ovarian is 51.6%.

Consider `CC(=O)Oc1c(Cl)cccc1-c1ccccc1`, for which the growth in the test with SK-MEL-2 melanoma is 98.9%; in the test on EKVX NSCLC it was 103%; in the test on SN12C renal, 96.6%; in the test on UO-31 renal, 84.8%; in the test on TK-10 renal, 107%; with ACHN renal, 108%. The growth in the test on CAKI-1 renal is 98.3%; in the test with A498 renal, 96.9%; in the test on CCRF-CEM leukemia it was 101%; in the test on MOLT-4 leukemia, 107%; in the test with SR leukemia, 99.9%; in the test with RPMI-8226 leukemia, 99.3%. For the same compound, the growth is 100% with OVCAR-8 ovarian; 108% with OVCAR-5 ovarian; 110% in the test on OVCAR-4 ovarian; 102% in the test with IGROV1 ovarian; 103% in the test on OVCAR-3 ovarian; 90.7% in the test with HS 578T breast. Moreover, in the test on NCI/ADR-RES ovarian, the growth was 97.3%.

Turning to `Cc1[nH]n(-c2ccccc2)c(=O)c1C=NC(=S)C(N)=S`, the growth in the test with SK-MEL-2 melanoma is 109%; in the test on EKVX NSCLC it was 103%; in the test on SN12C renal, 105%; in the test with UO-31 renal it was 85.2%; in the test on TK-10 renal it was 125%; in the test with ACHN renal, 100%. Also, the growth was 97.2% in the test on CAKI-1 renal; 93.8% in the test with A498 renal; 94.1% in the test on CCRF-CEM leukemia; 102% with MOLT-4 leukemia; 89.9% with SR leukemia; 94.6% in the test on RPMI-8226 leukemia. The growth is 99.9% in the test on OVCAR-8 ovarian; 109% in the test on OVCAR-5 ovarian; 104% with OVCAR-4 ovarian; 112% in the test with IGROV1 ovarian; 108% in the test with OVCAR-3 ovarian; 92.1% with HS 578T breast. For the same compound, in the test with NCI/ADR-RES ovarian, the growth is 101%.

With `Cc1nc(C)c(C(=O)O)cc1C(=O)O`, the growth in the test with SK-MEL-2 melanoma was 114%; in the test with EKVX NSCLC, 102%; with SN12C renal, 125%; in the test with UO-31 renal, 97.2%; with TK-10 renal, 112%; in the test with ACHN renal, 104%. The growth in the test on CAKI-1 renal is 100%; in the test on A498 renal, 89.3%; with CCRF-CEM leukemia, 103%; in the test with MOLT-4 leukemia it was 103%; in the test on SR leukemia, 100%; with RPMI-8226 leukemia it was 106%. For the same compound, the growth in the test on OVCAR-8 ovarian is 115%; in the test with OVCAR-5 ovarian, 97.5%; in the test with OVCAR-4 ovarian, 122%; with SK-OV-3 ovarian, 104%; in the test on IGROV1 ovarian it was 124%; in the test on HS 578T breast, 124%. Moreover, the growth with NCI/ADR-RES ovarian is 107%.

On to `CC(C)Sc1ncnc2nc[nH]c12`, for which the growth in the test on SK-MEL-2 melanoma was 108%; with EKVX NSCLC it was 94.7%; in the test with SN12C renal, 96.7%; in the test with UO-31 renal it was 95.9%; in the test on TK-10 renal, 116%; in the test on ACHN renal it was 99.6%. Further, the growth was 101% in the test on CAKI-1 renal; 59.3% in the test with A498 renal; 111% in the test with CCRF-CEM leukemia; 146% in the test on MOLT-4 leukemia; 122% in the test with SR leukemia; 118% with RPMI-8226 leukemia. The growth in the test on OVCAR-8 ovarian was 107%; in the test with OVCAR-5 ovarian, 101%; in the test with OVCAR-4 ovarian, 115%; in the test on OVCAR-3 ovarian it was 120%; in the test on HS 578T breast it was 139%; with NCI/ADR-RES ovarian it was 102%.

Regarding `CCOc1ccncc1[N+](=O)[O-]`, the growth in the test on SK-MEL-2 melanoma was 104%; with EKVX NSCLC it was 104%; in the test on SN12C renal it was 110%; in the test on UO-31 renal, 99.9%; in the test on TK-10 renal, 104%; in the test on ACHN renal it was 115%. Moreover, the growth with CAKI-1 renal is 103%; in the test with A498 renal, 121%; in the test on CCRF-CEM leukemia it was 109%; in the test on MOLT-4 leukemia it was 102%; in the test with SR leukemia, 102%; in the test with RPMI-8226 leukemia, 112%. For the same compound, the growth in the test on OVCAR-8 ovarian is 97.5%; with OVCAR-4 ovarian, 116%; with SK-OV-3 ovarian, 110%; in the test with IGROV1 ovarian, 118%; in the test on OVCAR-3 ovarian, 106%; with HS 578T breast, 112%. Further, the growth in the test on NCI/ADR-RES ovarian is 106%.

As to `COC(=O)c1ccccc1C(=O)c1c(C)cc(C)cc1C`, the growth is 94% with SK-MEL-2 melanoma; 109% in the test on EKVX NSCLC; 99.9% in the test with SN12C renal; 92.9% with UO-31 renal; 88.3% in the test with TK-10 renal; 101% in the test with ACHN renal. For the same compound, the growth in the test on CAKI-1 renal was 96.4%; in the test with A498 renal, 88.9%; in the test on CCRF-CEM leukemia, 99.2%; with MOLT-4 leukemia it was 87.9%; in the test on SR leukemia it was 79.6%; in the test on RPMI-8226 leukemia, 93.5%. The growth is 101% in the test on OVCAR-8 ovarian; 101% with OVCAR-5 ovarian; 99.9% with OVCAR-4 ovarian; 98.5% in the test on IGROV1 ovarian; 103% with OVCAR-3 ovarian; 100% with HS 578T breast. Also, the growth with NCI/ADR-RES ovarian was 102%.
